KDM5B inhibitor: inhibitors of human KDM5B histone demethylase | Potency, µM (highest dose often 57.7 µM), most hits filed as inhibitors | KDM5B demethylase, FDH-coupled NADH fluorescence (FDH is formaldehyde dehydrogenase) | 220,000 compounds, 2.6% hits; active = well fitted inhibition curve with a large enough effect; also: 0% is about no effect; nearly all actives have a fitted effect of over 70% in size
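Measured: NADH fluorescence change, 30 min, RT. System: KDM5BΔAP 200 nM final, H3K4me3 peptide, α-KG, Fe(II), ascorbate, NAD⁺ plus FDH, pH 7.5 HEPES. Compounds: titrated, 10 min pre-incubation with enzyme.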
* = called active by the depositor; i = inactive; ! = not active in a repeat. Only a selection was taken, and hits are over-represented in it overall. Potency is read from the fitted curve at half-maximal effect.

SMILES	KDM5B inhibitor
OC(c1cc2n(n1)CCN(Cc1cc(C3CC3)on1)C2)C1CC1 (stereo not given)	i
Cc1noc(C)c1Cc1ccc(C(=O)N2CC(N(Cc3cccnc3)CC(C)C)C2)o1	i
Cc1nn2c(c1-c1cccnc1N1CCOCC1)N(C(=O)c1ccc(Oc3ccccc3)cc1)CCC2	i
O=C(NNC(=O)C1CCCc2ccccc21)c1ccccc1Br (stereo not given)	i
Cc1cc(Cl)ccc1NC(=O)c1ccc(NC(=O)C2=CSCCO2)cc1	i
COc1ccc(-c2noc(-c3nc(Cc4cccc(F)c4)no3)n2)cc1	28µM*
c1cncc(CCn2ccnc2-c2cc3n(n2)CCCNC3)c1	i
CC(=O)c1c(C)nn(CC(=O)N2CCn3nc(Cc4ccccc4)cc3C2)c1C	i
CN1CCc2[nH]cnc2C12CCN(C(=O)c1cccc(-n3cccn3)c1)CC2	i
CN1CCC(OC2CCN(S(=O)(=O)c3ccccc3)CC2)CC1	i
Cc1noc(C)c1-c1cc2c(c(-c3ccccc3)c1)C(=O)N(C)C2	i
CCOC(=O)c1cc(NS(=O)(=O)c2ccc3ccccc3c2)cc(C(=O)OCC)c1	i
Nc1nc2c(c(N3CC[C@@H](O)C3)n1)CCN(C(=O)[C@H]1CCCO1)CC2	i
CNc1cc(C(=O)N[C@H](c2cccs2)C2CC(O)C2)ccn1 (stereo not given in full)	28µM*
Cc1noc(-c2ccccc2NC(=O)c2ccncc2)n1	i
Cc1cc(C(=O)NCc2ccc(F)cc2)c2ccccc2n1	i
COc1ccc(OC)c(CNC(=O)c2noc(-c3ccc(C)cc3)n2)c1	i
COc1cccc([S+](=O)([O-])N2CCC3(CC2)CNC(=O)c2ccccc2O3)c1	i
O=C(NCC1CNCCOC1)NC1CCCCC1 (stereo not given)	i
COc1ccc(C(CNC(=O)c2oc3cc(C)c(Cl)cc3c2C)N2CCCCC2)cc1 (stereo not given)	i
O=C(O)c1ccc(N2CCOCC2)nc1	i
CCCN1CCN(C(=O)Cn2nc(C)c3sc(-c4ccccc4)nc3c2=O)CC1	32µM*
COc1ccc(CCc2nc3nccc(-c4ccncc4)n3n2)cc1OC	i
Cc1ccc(CCNC(=O)c2cc3c(N4CCCC4)nc(C)cn3n2)cc1	i
CSC(C)C(=O)N(C)Cc1sccc1C (stereo not given)	i
SMILES	KDM5B inhibitor
CS(=O)(=O)c1ccc(C(=O)Nc2c(Cl)cc(NC(=O)c3ccccn3)cc2Cl)cc1	i
O=S(=O)(c1ccccc1)N1CCCC1c1nc2ccccc2[nH]1 (stereo not given)	i
COc1ccc(CN2Cc3[nH]cnc3C[C@H]2C(=O)NCc2ccccc2)c2ccccc12	40µM*
O=C(Nc1ccccc1)N1CCC(Oc2ccccc2-c2nc(-c3cnccn3)no2)C1 (stereo not given)	i
CC(C)NC(=O)c1nc(-c2cccc(F)c2)c2cnccn12	32µM*
Cc1ccc(-c2nc3ccccc3s2)cc1NC(=O)c1ccccc1C	i
Cn1ccc(NC(=O)[C@@H]2C[C@@H](c3ccc(F)cc3)N(CCOc3ccccc3)C2)n1	i
Cc1cc(C)c(CNC(=O)c2cc(-c3ccccc3F)cc3c2OCCN3C(C)C)c(=O)[nH]1	32µM*
CC(C)CCN1CCOc2cc(C(=O)NCCOc3ccccc3)ccc2C1	i
COc1cccc([C@H]2CN(C(=O)c3c(-c4ccccc4)noc3C)C[C@@H]2N)c1	i
COC(=O)CNC(=O)c1cc(C)ccc1C	i
Cc1ccc(-c2ccc3nnc(SCC(=O)NCC4CCCO4)n3n2)cc1 (stereo not given)	i
COc1ccc(OC)c(CN2CCCn3nc(C)c(-c4ccccc4OCc4ccccc4)c32)c1	28µM*
CCN1C(=O)CCc2cc(NS(=O)(=O)c3c(C)cc(C)cc3C)ccc21	i
O=C(CN1CCN(S(=O)(=O)Cc2ccccc2)CC1)Nc1ccc(F)c(F)c1	i
CC1(C(=O)NCCCn2ccnc2)CCCc2cnc(Nc3ccccc3)nc21 (stereo not given)	i
CC(C)OCCCNC(=O)c1cc(C2CC2)nc2ccccc12	i
O=C1[C@@H]2C[C@@H](CN2Cc2ccc(Cl)cc2)Oc2ccccc2N1CC1CC1	i
O=C(Cc1ccccc1)N1CCCC2(CC(c3ccccn3)=NO2)C1 (stereo not given)	i
O=C(O)c1ccc(CNCc2cccc3ccccc23)cc1	i

Source: PubChem
